Reference: ChEMBL document CHEMBL1157539, “Thousands of chemical starting points for antimalarial lead identification” (Nature, 2010)

These compounds were tested on Plasmodium falciparum (assay: GSK_TCMDC: Inhibition of Plasmodium falciparum 3D7 in whole red blood cells, using parasite LDH activity as an index of growth. Test compounds present at 2uM).
Type: functional

SMILES | Inhibition
C=CCN1C(=O)C(=Cc2cc(Br)ccc2O)SC1=Nc1ccccc1 | 96%
Cl.N#Cc1cccc(-c2ccc(C(=O)Nc3ccc4c(c3)CCN(C3CCC3)CC4)cn2)c1 | 96%
COc1ccc2[nH]c(C)cc(=NN=Cc3cc(C)ccc3O)c2c1 | 100%
O=C(Nc1ccccc1)N(Cc1ccccc1-c1cccc(CNC2CCCC2)c1)C1CCN(Cc2ccccc2)CC1.O=C(O)C(F)(F)F | 100%
COc1ccc2nc(-c3cc(-c4ccc(NC(=O)C(C)C)cc4)cnc3N)[nH]c2c1 | 100%
COc1ccc(NC(=O)[C@H](Cc2ccccc2)Nc2cc(C)nc(NCC3CCCCC3)n2)cc1.O=C(O)C(F)(F)F | 100%
CS(=O)(=O)NCCCNCc1cccc(-c2csc(-c3nc4ccccc4[nH]3)c2)c1.O=C(O)C(F)(F)F | 95%
Cl.Fc1cc(CN2CCCC2)ccc1OCCCN1CCN(c2cccc(Cl)c2Cl)CC1 | 82%
c1ccc(CNc2nc(NCCc3c[nH]cn3)nc(NCc3cccc4ccccc34)n2)cc1 | 91%
CCNc1cc(C(=O)N[C@@H](Cc2ccccc2Cl)[C@H](O)CNC(C)CCCC(C)C)cc(N2CCCCS2(=O)=O)c1.Cl (some centres not stated) | 97%
O=S(=O)(Nc1ccc(CCN2CCC(N3CCCCC3)CC2)cc1)c1cccc2cccnc12 | 100%
COc1ccc2nccc([C@@H](O)CN3CCC(NCc4ccc5sc(=O)[nH]c5c4)CC3)c2c1.O=C(O)C(=O)O | 98%
COc1ccccc1-c1nc2nc(N)nc(N)c2nc1-c1ccccc1OC | 84%
CN1CCC[C@H]1COc1ccc(CN2CC[C@H](NC(=O)c3ccc(Cl)c(Cl)c3)C2)cc1Cl.O=C(O)C(F)(F)F | 97%
O=c1c2ccccc2[nH]c2cc(Cl)ccc12 | 95%
CNC(=N)c1ccc(NC(=O)c2ccc(C(=O)Nc3ccc(C(=N)NC)cc3)cc2)cc1.Cl | 96%
N=C(N)NN=CC(=O)Nc1cccc(C(F)(F)F)c1.O=S(=O)(O)O | 99%
CN(C)c1ccc(CN2CCCC(CNC(=O)c3ccc(-c4cccc(C(F)(F)F)c4)s3)C2)cc1.O=C(O)C(F)(F)F (configuration not stated) | 89%
CN(/N=C/C=C/c1ccc(Cl)cc1)c1nc(NCCc2ccc(O)cc2)nc(N2CCNCC2)n1 | 92%

SMILES | Inhibition
Cl.O=S(=O)(Nc1ccc2nccc(N3CCNCC3)c2c1)c1ccc(-c2ccccc2)cc1 | 100%
O=C(Nc1cccc(Cl)c1)N[C@H]1CCN(Cc2ccc(OCCCN3CCCCC3)cc2)C1 | 99%
Cc1ccc(NC(=O)c2cc(Br)cc(N3CCC(N(C)C)CC3)c2)cc1F.O=C(O)C(F)(F)F | 100%
COc1cc(N)c(Cl)cc1C(=O)NC1CCC(NCC2CCCCC2)CC1.Cl (configuration not stated) | 90%
Cc1cc2c(cc1C(F)(F)F)N(C(=O)Nc1cnc(OCCN(C)C)c(C(F)(F)F)c1)CC2 | 88%
CCOc1ccc2ccccc2c1CNCCCCCCNCc1c(OCC)ccc2ccccc12.CS(=O)(=O)O | 100%
N=C(N)NC(=O)Nc1cc(F)c(Cl)c(Br)c1 | 100%
CC(O)C1CCCCN1C(=O)c1cccc(-c2ccc(-c3nc4ccccc4[nH]3)s2)c1 (configuration not stated) | 100%
CC(C)CNC(=O)CN1C(=O)C(c2ccccc2)(c2ccccc2)N=C1N | 94%
Fc1ccc2[nH]c(-c3ccc(-c4ccc(CN5CCC(CCN6CCCCC6)CC5)cc4)s3)nc2c1.O=C(O)C(F)(F)F | 100%
FC(F)(F)c1ccc2[nH]c(-c3ccc(-c4ccc(CNCCN5CCNCC5)cc4)s3)nc2c1.O=C(O)C(F)(F)F | 94%
Cc1cc(Nc2ccc(C)c(Cl)c2)n2nc(C(F)(F)F)nc2n1 | 98%
CCC(C)(C)c1ccc2nc(N)nc(N)c2c1C | 91%
CC(C)CC1c2[nH]c3ccccc3c2CCN1C(=O)CCc1ccccc1 (configuration not stated) | 92%
CCNc1cc(C(=O)N[C@@H](Cc2ccccc2)[C@H](O)CNCCc2ccccc2)cc(N2CCCC2=O)c1.O=C(O)C(F)(F)F | 92%
COc1ccc(-c2c3c(=O)n(C)c(=O)n(C)c3c3nnc4ccccc4n23)cc1 | 96%
Cc1cc2ccc(-c3cccc(CN)c3)cc2nc1N.Cl | 100%
CN1CCN(CCCN(Cc2ccc(-c3cccc(CNCc4ccc5c(c4)OCO5)c3)cc2)C(=O)NCCc2ccccc2)CC1.O=C(O)C(F)(F)F | 98%
